Records with an inconclusive call do not appear. Entries that show only a call come without a potency. Activity calls are given as the source filed them. Calls follow the shape of the dose curve; as a rule, active = well fitted inhibition curve with a large enough effect; inconclusive = small, poorly fitted or top-dose-only effect; inactive = no such curve, though single readings can be large or run the other way.

The assay can be described thus: HTS Assay for Allosteric Antagonists of the Human D2 Dopamine Receptor: Hit Validation in HTRF (AID 624455).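 Also: stable D1 dopamine receptor cell line scored for blocking the D1 response.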 Conditions: Cells stably expressing D1 dopamine receptor, inhibition mode; series mostly up to 46.1 µM. A digest of the protocol:
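First, antagonism was screened by calcium flux in a force-coupled, inducible Hek293 Trex D2 line challenged with EC80 dopamine. Hits then went into an HTRF assay in cells stably expressing D1, testing inhibition of the D1 response.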
(In general: In TR-FRET formats the signal depends on donor and acceptor labels being close together.)
Turning to `OCC1O[C@H](O)C(Cl)C(O)C1O` (stereo partly specified), the Potency result was “inactive”.

For `N#C/C(=C\c1ccc(O)c(O)c1)C(=O)NCCCc1ccccc1`, the Potency entry was “inactive”. `CCc1c(C(=O)NCCc2ccc(N3CCCCC3)cc2)[nH]c2ccc(Cl)cc12`: the Potency entry was “inactive”. For the compound `O=C(Nc1cccc(C(=O)Nc2ccc(S(=O)(=O)O)c3cc(S(=O)(=O)O)cc(S(=O)(=O)O)c23)c1)Nc1cccc(C(=O)Nc2ccc(S(=O)(=O)O)c3cc(S(=O)(=O)O)cc(S(=O)(=O)O)c23)c1`, the Potency entry was “inactive”. As to `CCN(CC)c1ncnc2c1ncn2[C@@H]1O[C@H](COP(=O)(O)OP(=O)(O)C(Br)(Br)P(=O)(O)O)[C@@H](O)[C@H]1O`, the Potency result was “inactive”. With `CC1OC1P(=O)(O)O` (stereo unspecified), the Potency result was “inactive”.

Regarding `CC(N)C(=O)OC(C)(C)Cc1ccc(Cl)cc1` (stereo unspecified), the Potency entry was “inactive”. `O=c1[nH]c2cc(Cl)c(Cl)cc2[nH]c1=O`: the Potency entry was “inactive”. Turning to `COc1cc2nc(N3CCN(C(=O)OCc4ccccc4)C(C(=O)NC(C)(C)C)C3)nc(N)c2cc1OC` (stereo unspecified), the Potency result is “inactive”. Regarding `C=C[C@@H]1CN2CC[C@@H]1C[C@H]2[C@H](O)c1ccnc2ccc(OC)cc12`, the Potency result is “inactive”.

Consider `CC(=O)N[C@H](C(=O)O)C(C)(C)SN=O`, for which the Potency entry is “inactive”. As to `CN1[C@@H](CC(=O)c2ccccc2)CCC[C@H]1C[C@H](O)c1ccccc1`, the Potency entry was “inactive”. For `CC(C)CC(NP(=O)(O)O[C@@H]1O[C@@H](C)[C@H](O)[C@@H](O)[C@H]1O)C(=O)NC(Cc1c[nH]c2ccccc12)C(=O)O` (stereo partly specified), the Potency result was “inactive”. With `NS(=O)(=O)C#Cc1ccccc1` the entry was “inactive”; with `Cc1ccc(O)c(N=Nc2ccccc2)n1`, “inactive”. In the case of `Clc1ccc(N2CCN(Cc3c[nH]c4ncccc34)CC2)cc1`, the Potency result was “inactive”.

The values above are taken from PubChem BioAssay (NCATS).
